ELG1 DNA repair = qHTS screen for small molecules that inhibit ELG1-dependent DNA repair in human embryonic kidney (HEK293T) cells expressing luciferase-tagged ELG1; HEK293T ELG1-luciferase reporter, luminescence, 16 h; DNA damage induced by 5-fluorouridine; Potency, µM (titrated, usually from 46.1 µM), for inactives: at the highest dose activity change, negative = inhibition, usual class: inhibitors; 330,000 compounds, 2.3% hits; note: % is set by controls: 0 for no effect and ±100 for the full control effect; nearly all actives have a fitted effect of over 55% in size
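Quantitative HTS, concentration-response format. 2,000 cells/well co-treated with 5-fluorouridine and compound, 16 hr in 5% CO2 at 37 °C; ONE-Glo luminescence read after 30 min.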
SMN2 splice up = qHTS Assay for Enhancers of SMN2 Splice Variant Expression; HEK293 SMN2-luciferase splicing reporter, luminescence, 30-36 h; Potency, µM (series often up to 46.1 µM), without a hit: at the top dose activity change, positive = activation, actives largely listed as activators; 210,000 compounds, 2.8% hits; AID 1458, 2008; note: % of control where 0% means no effect; nearly all actives have a fitted effect of over 55% in size
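HEK293 cells carry an SMN2 […]–luciferase reporter in which exon 7 inclusion puts luciferase in frame. Cells were plated 10-12 h before compound addition, then incubated 30-36 h at 37C. ONE-Glo luminescence was read; sodium butyrate at 4.5 mM final served as control.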
Rab9 prom act = qHTS Assay for Rab9 Promoter Activators; Huh7 Rab9 promoter-luciferase reporter, luminescence, 24 h; Potency, µM (series often up to 9.22 µM), for inactives: top-dose activation, negative = inhibition, most hits filed as activators; 320,000 compounds, 2.8% hits; note: % of control where 0% means no effect; nearly all actives have a fitted effect of over 60% in size
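Cells were plated at 1500 per well in reduced-serum medium with 10% FBS and left 2 h. Compound in DMSO was then added for 24 h at 37 °C. Reporter signal was read by luminescence after 10 min with luciferase detection reagent.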
FLuc modulator = qHTS profiling assay for firefly luciferase inhibitor/activator using purifed enzyme and Km concentrations of substrates (counterscreen for miR-21 project); purified FLuc, Km substrates, luminescence inhibition; 360,000 compounds, 6.9% hits; AID 588342, 2011; Potency, µM (series often up to 57.5 µM), for inactives: top-dose activity change, negative = inhibition, hits mostly inhibitors;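 note: plate controls were vehicle for no effect and reference inhibitor for full effect; nearly all actives have a fitted effect of over 55% in size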
Target sequence (P08659 whole entry, looked up): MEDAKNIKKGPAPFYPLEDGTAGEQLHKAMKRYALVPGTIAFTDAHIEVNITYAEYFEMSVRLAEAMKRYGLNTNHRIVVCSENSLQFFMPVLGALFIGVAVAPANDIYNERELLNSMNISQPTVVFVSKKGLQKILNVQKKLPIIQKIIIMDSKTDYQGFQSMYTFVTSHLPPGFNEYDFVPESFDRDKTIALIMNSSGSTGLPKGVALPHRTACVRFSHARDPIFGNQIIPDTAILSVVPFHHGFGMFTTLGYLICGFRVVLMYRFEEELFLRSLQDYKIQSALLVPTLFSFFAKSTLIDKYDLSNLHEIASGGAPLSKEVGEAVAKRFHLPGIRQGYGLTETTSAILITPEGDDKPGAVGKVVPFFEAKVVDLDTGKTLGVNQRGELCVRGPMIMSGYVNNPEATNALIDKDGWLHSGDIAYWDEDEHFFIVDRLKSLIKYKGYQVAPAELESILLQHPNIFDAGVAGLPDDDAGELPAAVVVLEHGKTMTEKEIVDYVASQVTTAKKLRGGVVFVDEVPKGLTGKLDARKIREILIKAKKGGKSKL
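Biochemical qHTS of compounds, final roughly 60 µM downward over six points, against 10 nM purified firefly luciferase using Km concentrations of substrates (10 uM D-luciferin, 10 uM ATP) in Tris acetate pH 7.5 buffer; luminescence output.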
ELG1 genotox = qHTS screen for small molecules that induce genotoxicity in human embryonic kidney (HEK293T) cells expressing luciferase-tagged ELG1; HEK293T ELG1-luciferase reporter, luminescence, 16 h; 330,000 compounds, 1.3% hits; Potency, µM (titrated, usually from 46 µM), inactives show at the highest dose activity change, positive = activation, actives largely listed as activators; note: % of control where 0% means no effect; nearly all actives have a fitted effect of over 60% in size
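DMSO vehicle served as control against compound-treated ELG1-luciferase HEK293T cells; exposure lasted 16 hr at 37 °C and 5% CO2, followed by ONE-Glo luminescence detection after 30 min.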
NPC1 promoter act = qHTS Assay for NPC1 Promoter Activators; Huh7 NPC1 promoter luciferase reporter, 24 h; Potency, µM (titrated, usually from 9.22 µM), without a hit: top-dose activation, hits mostly activators; 320,000 compounds, 2.4% hits; AID 485313, 2010; note: % of control where 0% means no effect; nearly all actives have a fitted effect of over 60% in size
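Compounds in DMSO were transferred onto Huh7 NPC1-luciferase reporter cells pre-incubated 2 h; after 24 h at 37 °C, Amplite reagent was dispensed and luminescence recorded 10 min later.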
Numbers without * were called inactive; ? = inconclusive; / = no result given; [ ] = dose if it differs, or a comment. An excerpt weighted towards active compounds, which were near 9.4% of everything screened. Calls come from the whole dose curve; as a rule, active = well fitted curve in the direction sought with a large enough effect; inconclusive = small, poorly fitted or top-dose-only effect, or another doubt; inactive = no such curve, though single readings can be large; an effect the other way counts as inactive or inconclusive. Potency is the fitted concentration of half-maximal effect.

SMILES	ELG1 DNA repair	SMN2 splice up	Rab9 prom act	FLuc modulator	ELG1 genotox	NPC1 promoter act
Cc1occc1C(=O)Nc1cc(C(F)(F)F)ccc1Cl	?	25µM*	2%	-1%	10%	1%
O=C(NCc1ccccc1)c1noc2c1CCCC2	24%	/	21%	-18%	?	20%
CSc1nsc(SCC(=O)Nc2ccc3c(c2)OCCO3)n1	?	22µM*	17%	21µM*	10µM*	10%
CCc1cc(C(C)=O)c(O)cc1OCCCCCC(C)(C)c1nn[nH]n1	/	-17%	/	/	/	/
Clc1ccc(C2=Nc3cc(Cl)ccc3OC2)cc1	?	?	?	7.6µM*	?	?
CCOc1cc(/C=N/NC(=O)c2ccc(CN3CCOCC3)cc2)ccc1OCc1ccccc1	18µM*	-47%	-19%	-1%	-13%	-8%
O=C(Nc1nccs1)C1CCCN(S(=O)(=O)c2cccc3cccnc23)C1 (stereo not given)	23µM*	-6%	0%	1%	-18%	0%
Cc1cc(NC(=O)c2ccc3c(c2)OCCO3)ccc1NC(=O)c1cc2ccccc2o1	?	-32%	17%	2.7µM*	-13%	15%
O=C(COc1ccc(Cl)cc1)Nc1ccc(-c2nc3ccccc3s2)c(O)c1	/	21%	/	-8%	/	/
COc1ccc(C(=O)Nc2cc(C(=O)NCCc3ccccc3)ccc2Cl)cc1	-15%	10µM*	26%	?	16%	10%
COc1ccc(C(c2c(O)cc(C)n(Cc3ccco3)c2=O)N2CCCCC2)cc1OC (stereo not given)	/	/	/	2%	/	/
Cc1nn2c(-c3ccco3)ccnc2c1-c1ccc(Br)cc1	/	12%	/	9.5µM*	/	/
O=C(/C=C/c1ccc(Cl)cc1Cl)Nc1cccc(S(=O)(=O)NC2=NCCC2)c1	?	5.6µM*	0.35µM*	0.12µM*	?	1µM*
Cc1ccc(-c2nn[nH]n2)cc1	22%	1%	-2%	?	1%	-5%
O=C(Nc1cccc(Br)c1)c1cccc(OC(=S)N2CCOCC2)c1	15µM*	/	3%	-11%	-10%	-4%
CC(C)(C)C(=O)OCc1nc(-c2ccc(F)cc2)cs1	?	/	2.5µM*	1.3µM*	18%	?
O=C(CSc1cn(CC(=O)N2CCOCC2)c2ccccc12)N1CCOCC1	14%	/	0%	-2%	1%	2%
O=C(Nc1ccc2oc(-c3ccncc3)nc2c1)c1ccc2c(c1)OCO2	-2%	/	-7%	?	2%	-2%
Cc1cccc(C)c1-n1c(C)cc(/C=N/NC(=O)c2ccncc2)c1C	15%	2%	0%	-23%	3%	0%
CCOC(=O)N1CCc2c(sc3c2c(=O)n(-c2ccc(CC)cc2)c(=O)n3Cc2ccc(F)cc2Cl)C1	/	-15%	/	2%	/	/
Cc1c(Cl)ccc2sc(N3CCN(C(=O)C4CC4)CC3)nc12	/	/	/	-17%	/	/
CC(=O)c1c(C)[nH]c(C(=O)Nc2nc(-c3ccc(-c4ccccc4)cc3)cs2)c1C	21µM*	-98%	-2%	?	-18%	-2%
O=C(Nc1ccc(C(=O)N2CCOCC2)cc1)c1cc(-c2cccnc2)nc2ccc(Br)cc12	9.2µM*	20%	-4%	?	-21%	-6%
CCOC(=O)c1cnc(Nc2ccccc2)nc1C(F)(F)F	?	/	17%	24µM*	19%	25%
O=S(=O)(c1ccc(-c2csc(-c3cccnc3)n2)cc1)N1CCCC1	-27%	0%	-5%	?	-12%	-3%
SMILES	ELG1 DNA repair	SMN2 splice up	Rab9 prom act	FLuc modulator	ELG1 genotox	NPC1 promoter act
O=C(N/N=C\c1cccnc1)c1ccccc1O	?	/	?	7.6µM*	?	28%
O=C(CCn1ccc2cc(S(=O)(=O)N3CCCC3)ccc21)NCc1ccccc1Br	/	/	/	3%	/	/
COc1ccccc1CNC(=O)C(=O)NCC(c1cccs1)S(=O)(=O)c1ccc(F)cc1 (stereo not given)	/	/	/	2%	/	/
C=CCN1C(c2ccccc2)=CS/C1=C(\C#N)c1nnc2n1CCCCC2	11µM*	11%	-8%	-3%	-13%	8%
COc1ccc(-c2onc(C)c2C)cc1S(=O)(=O)N1CCc2ccccc21	/	/	/	-6%	/	/
O=C1CCOc2cc(OCc3ccccc3)ccc21	?	2.2µM*	1µM*	1.5µM*	10µM*	1µM*
O=C(CSC1=NCCS1)N1CCc2ccccc21	?	?	4µM*	13µM*	8.2µM*	?
COCCOC(=O)c1c(C)oc2c1cc(NS(=O)(=O)c1ccc(Cl)c(C)c1)c1ccccc12	/	-4%	/	?	/	/
CCOc1ccc2[nH]c(C(=O)N/N=C/c3cc(OC)c(OC)c(OC)c3)cc2c1	?	/	8%	4.8µM*	-11%	18%
CCOc1ccc2nc(SCC)[nH]c2c1	?	4%	?	19µM*	16%	?
O=C(NC1CCCCCC1)c1ccc(N2CCCC2=O)cc1	?	13µM*	3.2µM*	13µM*	9.2µM*	4µM*
Nc1cc(N)cc(-c2nc3ccccc3[nH]2)c1	35%	?	25%	24µM*	?	25%
CCOc1ccc(CNS(=O)(=O)c2ccc3c(c2)CCCN3C(C)=O)cc1OC	/	/	/	-4%	/	/
O=C(Nc1nsc(-c2ccccc2)n1)c1ccc(F)cc1	?	?	2.2µM*	9.5µM*	?	3.5µM*
CCC(C)NC(=O)c1ccccc1NC(=O)CN1C(=O)c2cccc3cccc1c23 (stereo not given)	/	2%	/	-1%	/	/
NC(=O)c1cc2ccncc2c2ccccc12	1.3µM*	/	-1%	-1%	-16%	26%
CCN1CCc2c(sc(NC(=O)c3cc4ccccc4cc3OC)c2C(N)=O)C1	1%	/	4%	9.5µM*	10%	-5%
CC(=O)Nc1nonc1-c1nnc(SCC(=O)Nc2cccc(F)c2)n1-c1ccccc1	/	/	/	-10%	/	/
N#C/C(=N\Nc1ccccc1)C(N)=S	?	/	-2%	-3%	-14%	-1%
N#C/C(=C\c1ccc(Cl)c([N+](=O)[O-])c1)c1ccccn1	?	-4%	-3%	-14%	?	0%
O=S(=O)(Nc1ccc2c(c1)OCCO2)c1cccc2nsnc12	?	-13%	1%	24µM*	16µM*	1%
Cc1ccccc1C(=O)Nc1cccc(C(=O)N/N=C/c2cc(Cl)cc([N+](=O)[O-])c2O)c1	?	/	1%	21µM*	14%	1%

From PubChem BioAssay
